This is an account of results in PubChem BioAssay AID2401 (Southern Research Specialized Biocontainment Screening …, 2010).

The campaign covered roughly 2,200 compounds. About 530 (24%) were called active.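 How the source made its calls: active means inhibition above a set limit at one or more concentrations of the dose series; inactive means inhibition under that limit at every dose.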 These entries were drawn from the full list. Results with a measured potency or affinity are listed apart.

A short description of this test: S. Typhimurium nonspecific reporter signal inhibition – Salmonella Typhimurium, GFP fluorescence, counter-screen for PhoP regulon inhibitor project, dose response (AID 2401).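 Further: S. typhimurium with Mg-insensitive nmpC-GFP reporter grown at 10 µM Mg2+; drop in reporter fluorescence reflects general culture growth inhibition.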 The conditions noted are these: 4 h; series mostly up to 150 µM.
In the case of `COc1ccc(OC)c(S(=O)(=O)N2c3cc(F)ccc3CCC2C)c1` (stereo not drawn), the result was inactive.
Take `O=C(NNc1c2ccccc2nc2ccccc12)c1cccc(O)c1`: the compound was classed as inactive.
Under `CC1(C)CC(=O)c2c(nc3ccccc3c2N)C1` stands “inactive”; under `Nc1nnc(SCc2ccc(F)cc2Cl)s1`, “inactive”.
Under `CNC(=O)CN(c1ccc(F)cc1)S(=O)(=O)c1cc(C)ccc1OC` stands “inactive”; under `CN1CCCC(OC(=O)CCCC(=O)OC2CCCN(C)C2)C1` (stereo not drawn), “inactive”.
Take `Cc1ccc2[nH]c3c(=O)n(CCc4cnc[nH]4)cnc3c2c1`: the result was inactive.
Consider `Cc1ccc(C(=O)COC(=O)CNS(=O)(=O)c2ccccc2)cc1[N+](=O)[O-]`, for which the compound was called inactive.
On to `CC(C)n1cc(C(=O)N2CCCC(N3CCN(c4ccc(F)cc4)CC3)C2)cn1` (stereo not drawn), for which the call was inactive.
The value for `CCn1cc(C(C)(C)C)c(C#N)c1NC(C)=O` was “inactive”.
For the compound `O=C(NC1CCCCC1)n1c(=O)oc2ccc(Cl)cc21`, the result was inactive.
Under `O=C(CCN1C(=O)C2C3C=CC(C3)C2C1=O)N1CCN(c2cccc(Cl)c2)CC1` (stereo not drawn) stands “inactive”; under `Cc1cccc(OCC(=O)N(Cc2cccs2)C2CCS(=O)(=O)C2)c1C` (stereo not drawn), “inactive”.
In the case of `CC(C)Oc1cccc(C(=O)NC(=S)Nc2ccccc2)c1`, the compound was called inactive.
The value for `CC(C)OC(=O)c1ccc(NC(=O)c2ccccc2)cc1` was “inactive”; that for `COc1ccc(Oc2coc3cc(OC(=O)c4cccs4)ccc3c2=O)cc1` was “inactive”; that for `COC(=O)c1ccc(NC(=O)c2ccc(N(C)S(C)(=O)=O)cc2)cc1` was “inactive”.
For the compound `O=C(CCCCCNc1nc(=S)[nH]c2ccccc12)NCCc1c[nH]c2ccccc12`, the compound was called inactive.
Under `O=C(NNC(=O)c1ccccc1-n1cccc1)c1ccc(Cl)c(Cl)c1` stands “inactive”; under `Cc1ccccc1NC(=S)N(CCCN1CCOCC1)Cc1ccccn1`, “inactive”; under `CCOc1ccc(/C=N/O)cc1`, “inactive”.
The value for `CCOc1ccc(CCNC(=O)c2cc3sc(Cl)cc3n2C)cc1OCC` was “inactive”.
Under `CCN1CCN(C(=O)c2ccc(COc3ccc(Cl)cc3)o2)CC1` stands “inactive”.
On to `COc1ccc(C)cc1C(=O)CCC(=O)Nc1ccccc1N1CCOCC1`, for which the compound was called inactive.
Under `C#CCOc1ccc(/C=N/O)cc1Cl` stands “inactive”.
For the compound `COc1ccc(C(C(=O)NC2CCCC2)N(C(=O)c2ccoc2C)c2cc(C)cc(C)c2)cc1` (stereo not drawn), the compound was called inactive.
The value for `COc1ccc(NS(=O)(=O)c2cc(C)ccc2NC(=O)c2cc(C)oc2C)cc1` was “inactive”.
Turning to `Cc1cc2oc(=O)cc(CSc3nc(N)cc(N)n3)c2cc1C`, the compound was classed as inactive.
Turning to `O=C(CSc1nncs1)Nc1ccc2c(c1)OCCO2`, the compound was classed as inactive.
The value for `CCOc1ccc(OCc2ccc(C(=O)N3CCc4ccccc4C3)o2)cc1` was “inactive”.
The value for `Cc1cc(C(=O)NCc2cccs2)cs1` was “inactive”.
The value for `COc1ccc2[nH]c(S(=O)Cc3ncc(C)c(OC)c3C)nc2c1` (stereo not drawn) was “inactive”; that for `Cc1ccc(C(C)C)c(OCC(=O)Nn2c(=O)[nH]c3ccccc3c2=O)c1` was “inactive”; that for `O=C(NC1CC1)C1=NOC(CNc2ncc(C(F)(F)F)cc2Cl)C1` (stereo not drawn) was “inactive”.
Take `O=C(Cc1n[nH]c(=O)c2ccccc12)OCC(=O)c1ccc2c(c1)OCCO2`: the compound was classed as inactive.
The value for `c1ccc(Cc2nnc(-c3ccccc3)o2)cc1` was “inactive”.
Under `CC(C)Cc1oc(C(=O)O)cc1CN1CCOCC1` stands “inactive”.
Under `COc1ccc(NC(=O)CN2CCCCC2)c([N+](=O)[O-])c1` stands “inactive”; under `Oc1ccccc1CN1CCCN(Cc2ccccc2O)C1`, “inactive”.
Turning to `CC(C)(C)c1ccc(C(=O)NC(=S)NCc2cccnc2)cc1`, the compound was classed as inactive.
The value for `O=C(Nc1nc2cc3c(cc2s1)OCO3)C1=COCCO1` was “inactive”; that for `CCOc1ccc(CSC(CC(=O)O)C(=O)O)cc1` (stereo not drawn) was “inactive”; that for `O=C(CSc1ncnc2ccccc12)Nc1cc(S(=O)(=O)N2CCCCC2)ccc1Cl` was “inactive”.
As for `Cc1ccc(CCNC(=O)C2CCN(S(=O)(=O)N3CCCC3)CC2)cc1`, the compound was called inactive.
The value for `N#Cc1ccc(COC(=O)c2ccc3c(=O)[nH]c(CN4CCOCC4)nc3c2)cc1` was “inactive”; that for `COc1ccc(CN2CCOCC2)cc1Br` was “inactive”; that for `COc1ccc(CCNC(=O)c2ccc(CN3CCOCC3)cc2)cc1` was “inactive”.
The value for `COc1ccc(C(=O)Oc2c(CN3CCOCC3)cc(Cl)c3cccnc23)cc1` was “inactive”; that for `COc1ccc(C2C(C(=O)c3cccs3)=C(O)C(=O)N2c2nnc(C)s2)cc1OC` (stereo not drawn) was “inactive”.
`CCC(CC)C(=O)Nc1cccc(C(=O)N2CCCC2)c1`: the compound was called inactive.
The value for `c1ccn2c(CNc3ncnc4sccc34)nnc2c1` was “inactive”; that for `Cc1cc(C)c2cc(CN(Cc3cccnc3)C(=O)c3ccc(F)cc3)c(Cl)nc2c1` was “inactive”; that for `c1ccc(C2(CNc3ccccn3)CCCC2)cc1` was “inactive”.
The value for `O=c1[nH]c(CSc2ncc(-c3ccc(F)cc3)n2Cc2ccco2)nc2ccccc12` was “inactive”; that for `CC(C)(C)C1CCC2(CC1)Nc1cccc3cccc(c13)N2` was “inactive”.
`CCn1c2ccccc2c2cc(NC(=O)C(C)Oc3ccccc3)ccc21` (stereo not drawn): the compound was classed as inactive.
Consider `COc1cccc(N(C(=O)c2ccco2)c2nc(-c3sc(NC(=O)c4ccco4)nc3C)cs2)c1`, for which the outcome was inactive.
The value for `Cc1ccc(Nc2nc(N)nc(CC#N)n2)cc1` was “inactive”; that for `C/C(CC(=O)Nc1ccc(Cl)c(C(F)(F)F)c1)=N\NC(=O)c1cccc(O)c1` was “inactive”.
Regarding `CCCCCC(=O)Nc1ccc2ccccc2c1`, the outcome was inactive.
Under `CC1CC(C)CN(CCCNC(=O)C2CCC(=O)N2C2CCCC2)C1` (stereo not drawn) stands “inactive”; under `Cc1ccc(NC2CC(=O)N(Cc3ccccc3)C2=O)cc1` (stereo not drawn), “inactive”.
Under `Cc1ccc(-n2nc(-c3ccc(N)cc3)cc2N)cc1` stands “inactive”; under `CC(C)=CCN1CCN(Cc2ccoc2)CC1CCO` (stereo not drawn), “inactive”.
The value for `O=C(CCCN1Cc2ccccc2C1)c1ccc(F)cc1` was “inactive”; that for `CCOc1ccc(/C=C/C(=O)Nc2ccc(OC)cc2[N+](=O)[O-])cc1` was “inactive”; that for `O=C(CSc1nc2ccccc2[nH]1)Nc1ccc(F)c(F)c1` was “inactive”.
As for `O=C(CNc1ccccc1)Nc1ccc(F)cc1`, the call was inactive.
The value for `COc1ccc(NC(=O)ON=C2c3ccccc3-c3ccccc32)cc1` was “inactive”; that for `Cc1ccc(-c2cc(-c3ccc(Cl)cc3)c(C#N)c(N)n2)o1` was “inactive”; that for `O=C1CCc2cc(S(=O)(=O)N3CCN(c4cccc(Cl)c4)CC3)ccc2N1` was “inactive”.
As to `CCNC(=S)NNC(=O)c1ccc(OC(F)F)cc1`, the result was inactive.
`Cc1ccc(NC(NC(=O)c2ccccn2)C(Cl)(Cl)Cl)cc1` (stereo not drawn): the compound was called inactive.
The value for `COC(=O)CCC(=O)Nc1ccc(Cl)c(Cl)c1` was “inactive”; that for `S=C(Nc1ccc(Cl)c(Cl)c1)N1CCOCC1` was “inactive”; that for `CCN(C(=O)COc1cc(=O)n(CC)c2ccccc12)c1cccc(Cl)c1` was “inactive”.
Under `O=C(c1ccc(Oc2ccccc2)cc1)c1nc2c(n1O)CCCC2` stands “inactive”; under `CC(C)(C)c1cc2cccnc2n1Cc1cccc(Cl)c1`, “inactive”.
Under `Nc1ncncc1-c1ccc([N+](=O)[O-])cc1` stands “inactive”.
`O=C(Cn1ncc2c(=O)oc3ccccc3c21)N1CCN(c2ccccn2)CC1`: the call was inactive.
The value for `O=C1CC(SCc2nc3ccccc3[nH]2)C(=O)N1c1ccc(Cl)cc1` (stereo not drawn) was “inactive”; that for `Cc1ccc(C(=O)CSC2=C(C#N)C(c3ccco3)CC(=O)N2)c(C)c1` (stereo not drawn) was “inactive”; that for `O=c1cc(-c2ccc([N+](=O)[O-])cc2)nc2cc(-c3ccc(Cl)cc3)[nH]n12` was “inactive”.
`Cc1ccc2cccc(Oc3ncnc4scc(-c5ccccc5)c34)c2n1`: the outcome was inactive.
The value for `CN1c2ccccc2C(=O)NC1c1ccc([N+](=O)[O-])s1` (stereo not drawn) was “inactive”; that for `NC(CSC12CC3CC(CC(C3)C1)C2)C(=O)O` (stereo not drawn) was “inactive”; that for `Cc1cc(-c2nnc(-c3ccccc3)c(-c3ccccc3)n2)c(C)o1` was “inactive”.
Under `Cc1ccc(-n2c(C)cc(/C=N/NC(N)=S)c2C)cc1` stands “inactive”.
Under `O=C(N/N=C/c1ccco1)c1cccc(S(=O)(=O)Nc2ccccc2Cl)c1` stands “inactive”.
On to `CCN(CC)S(=O)(=O)c1cccc(C(=O)NC(Cc2c[nH]c3ccccc23)c2nnc3n2CCC3)c1` (stereo not drawn), for which the compound was classed as inactive.
Under `CCn1c2ccccc2c2cc(/C=N/NC(=O)c3ccccc3)ccc21` stands “inactive”; under `O=C1c2ccccc2C2=Nc3ccccc3SC(c3cccc(F)c3)C12` (stereo not drawn), “inactive”.
Under `CC1C(C#N)=C(N)OC2=C1C(=O)CCC2` (stereo not drawn) stands “inactive”; under `Cc1cccc(NC(=O)CCC(=O)OCc2ccc(Br)cc2)c1`, “inactive”; under `Cc1ccnc2nc(C(=O)Nc3ccc4c(c3)OCO4)nn12`, “inactive”.
For `CN(C)c1ccc([C@@H]2[C@@H]([N+](=O)[O-])[C@H]3C=Cc4ccccc4N3[C@H]2C(=O)c2ccc(Cl)cc2)cc1`, the compound was called inactive.
Under `COc1ccc(OC)c(/C=N/NC(=O)c2cc3c(OC)c(OC)ccc3[nH]2)c1` stands “inactive”; under `O=C(Cc1cccs1)Nc1cccc(-c2nc3cc4ccccc4cc3[nH]2)c1`, “inactive”.
Under `Cc1cc(/C=N/n2cnnc2)c(C)n1-c1ccc(OCc2ccc(F)cc2)cc1` stands “inactive”.
Under `O=C(O)CC(NC(=S)NCc1ccccc1)C(=O)O` (stereo not drawn) stands “inactive”.
For the compound `COc1ccc(/C=N/Nc2cc(C)nc3c(C)cccc23)cc1`, the compound was classed as inactive.
The value for `COC(=O)c1ccc(Nc2cc(C)nc3ccccc23)cc1` was “inactive”.
Under `O=c1c2oc3ccccc3c2ncn1Cc1ccc(Cl)cc1` stands “inactive”; under `Cc1c(C(c2cccc([N+](=O)[O-])c2O)c2c(C)n(C)n(-c3ccccc3)c2=O)c(=O)n(-c2ccccc2)n1C`, “inactive”; under `Cc1[nH]n(-c2ccccc2)c(=O)c1-c1ccc(Cl)cc1`, “inactive”.
The value for `COc1ccc(OC)c(NC(=O)c2ccccc2NS(=O)(=O)c2cccc3cccnc23)c1` was “inactive”.
Regarding `Nc1nnc(SCc2ccc3c(c2)OCO3)s1`, the result was inactive.
Under `CCOC(=O)C(NS(=O)(=O)c1ccccc1)(C(F)(F)F)P(=O)(OCC(C)C)OCC(C)C` (stereo not drawn) stands “inactive”; under `c1ccc(-c2cc(CSc3nc4ccccc4[nH]3)on2)cc1`, “inactive”; under `Cc1ccc(N=Cc2sc(O)c3ccccc23)cc1`, “inactive”.
Under `N=c1sccn1CC(=O)Nc1ccccc1Oc1ccccc1` stands “inactive”; under `O=C(NCCNc1ccc([N+](=O)[O-])cc1C(F)(F)F)c1ccc(F)cc1`, “inactive”; under `O=C(NCCNc1ccc([N+](=O)[O-])cc1C(F)(F)F)c1ccccc1F`, “inactive”.
